Test results: PubChem BioAssay AID488789 (Broad Institute, 2010)
Entries with a potency or affinity are not part of this list. Results filed as inconclusive are left out. Active and inactive are the calls of the source.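 The calls were made as follows: active = samples whose fitted half-maximal inhibition concentration is no more than ten times the top valid dose tested; inconclusive = flat response between -70 and -30, or invalid curve fit; inactive = flat within 30 of zero, potency above limit, or signal rising.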

Molecular target: Trypsin (Sus scrofa) (UniProt P00761)
Sequence (P00761 whole entry, looked up): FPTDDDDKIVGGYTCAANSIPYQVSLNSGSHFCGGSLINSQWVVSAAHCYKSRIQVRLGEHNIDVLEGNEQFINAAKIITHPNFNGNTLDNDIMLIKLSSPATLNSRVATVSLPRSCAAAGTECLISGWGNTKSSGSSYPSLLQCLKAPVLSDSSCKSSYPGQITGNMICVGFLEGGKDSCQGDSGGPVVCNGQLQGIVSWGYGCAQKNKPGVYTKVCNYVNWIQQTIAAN
Assay: porcine trypsin inhibitors, dose response, selectivity assay for Rce1 protease inhibitor project, biochemical, quenched peptide fluorescence, cherry-pick (AID 488789);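 also: more negative means stronger trypsin inhibition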
Conditions: quenched peptide cleavage fluorescence; series mostly up to 10 µM

outcome, inactive:
COc1ccc(S(=O)(=O)N(CC(=O)N2CCCC2)Cc2ccccc2)cc1, N/C(Cc1ccc([N+](=O)[O-])cc1)=N\OC(=O)c1ccc2ccccc2c1, COc1ccc2[nH]c(C(=O)NCCCn3ccnc3)cc2c1, Cc1cc(N2CCOCC2)n2cc(-c3ccccc3)nc2n1, CCCCOC(=O)Nc1nc(C)c(C(=O)OCC)s1, COc1cc2c(cc1OC)C(C)=NC1(CCCCC1)C2, CCOC(=O)C[n+]1ccc2c([nH]c3ccccc32)c1C, COc1ccc(OC)c(/C=N/c2c(-c3ccc(O)c(OC)c3)nc3ccccn23)c1, Nc1nnnn1/N=C/c1cccc(OCc2ccccc2Cl)c1, CCOC(=O)c1c(NC(=O)COc2ccccc2F)sc2c1CC(C)(C)NC2(C)C, CCC(=O)Nc1cc(-c2nn(CC(=O)N3CCCCC3)c(=O)c3ccccc23)ccc1N1CCOCC1, O=C(C(Cc1ccccc1)N1C(=O)c2ccccc2C1=O)N1c2ccccc2CCc2ccccc21 (configuration not stated), COc1cc(-c2nc3ccccn3c2/N=C/c2ccccc2)ccc1O, O=C(CC1(O)C(=O)N(C/C=C/c2ccccc2)c2ccccc21)c1ccccn1 (configuration not stated), CCOC(=O)C1CCCN(S(=O)(=O)c2cc3[nH]c(=O)c(=O)[nH]c3cc2C)C1 (configuration not stated), C/C=C(/C)C(=O)O[C@H]1[C@@H](O)c2c(ccc3ccc(=O)oc23)OC1(C)C, COc1ccc(CC(=O)OCC(=O)Nc2ccc(Br)cc2)cc1, COc1ccc(Br)cc1C(=O)Nc1cc(C)cc(C)c1, O=C(CN(C1CCCCC1)C1CCCCC1)N1CCc2ccccc2C1, COc1ccccc1NC(=O)/C(=C\c1cccnc1)NC(=O)c1ccc(C)cc1, CC(=O)c1ccc(-c2ccc(C(=O)N3CCC(C(N)=O)CC3)o2)cc1, NC(=O)[C@H]1CC2(CC(c3cccc(NC(=O)COc4ccc(Cl)cc4)c3)=NO2)CN1C(=O)C(c1ccccc1)c1ccccc1 (some centres not stated), CCOC(=O)c1cc(-c2ccccc2)sc1NC(=O)C(C)Sc1nnnn1C (configuration not stated), CC(C)c1cccc(OCC(=O)Nc2ccc(S(=O)(=O)Nc3ccccn3)cc2)c1, CCCCCCCCCC[N+](C)(C)CC/C=C1/c2ccccc2Sc2ccc(Cl)cc21, CN1CCN(C(=O)c2ccc(-c3cccs3)s2)CC1, COC(=O)c1nc(N)sc1-c1ccc(Cl)c(Cl)c1, CCCNC(=O)c1c(N)n(-c2ccc(S(N)(=O)=O)cc2)c2nc3ccccc3nc12, CC(C)N1CCN(S(=O)(=O)c2ccc3ccccc3c2)CC1, O=S(=O)(c1ccc(-c2csc(Nc3ccc(F)cc3)n2)cc1)N1CCCC1, CCOc1ccc(N(CC(=O)NC2CC3CCC2C3)S(=O)(=O)c2ccccc2)cc1 (configuration not stated), C=C(C)CSc1nc2sc3c(c2c(=O)n1-c1ccc(OC)cc1)CCN(C)C3, COC(C/C=C/C(=O)[C@H](C)OCc1ccccc1)OC, CCC(C)(C)c1ccc(OCCCC[n+]2cccc(C)c2C)c(C(C)(C)CC)c1, CC(C)c1c(C(=O)N/N=C/c2c[nH]c3ccccc23)nnn1-c1nonc1N, O=C(Nc1ccc2c(c1)CCC2)c1ccccc1Br, COCc1c(C(=O)N/N=C/C2CC=CCC2)nnn1-c1nonc1N (configuration not stated)
